Compound activity as filed in PubChem.
Gal4-VP16 FLuc = counter-screen for ROR gamma inhibitors: Gal4-VP16 reporter | 310,000 compounds, 3.5% hits | AID 2546 | Drosophila S2 Gal4-VP16 UAS-luciferase, luminescence, 20 h | Potency, µM (doses to about 53.6 µM), without a hit: at the highest dose activity, negative = inhibition, hits mostly inhibitors;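 also: Gal4-VP16 expression switched on by copper sulfate through the metallothionein promoter; potency is read from the fitted curve at half-maximal effect; nearly all actives have a fitted effect of over 50% in size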
IL1B secr inh = blocks inflammasome-driven IL-1 beta release; activity change, % at 57.5 µM; THP-1 LPS/ATP IL-1B secretion, AlphaLISA, 16 h; hits give low values; 360,000 compounds, 4.7% hits; in the data active = activity change below about -50%; inconclusive = mostly about -30% to -49%
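Secreted IL-1B measured by AlphaLISA bead assay after 16 h compound exposure of THP-1 cells; compounds (final up to 57.5 uM) added 1 h before LPS (250 ng/mL) and ATP (1.25 mM) stimulation; lower signal means less secretion.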
RORgamma inh = blocks mouse ROR gamma transcriptional activity | Drosophila S2 Gal4-RORgamma UAS-luciferase reporter, 20 h | 310,000 compounds, 5.4% hits | AID 2551 | Potency, µM (titrated, usually from 53.6 µM), inactives show at the highest dose activity change, negative = inhibition, usual class: inhibitors | P51450; also: potency is read from the fitted curve at half-maximal effect; nearly all actives have a fitted effect of over 60% in size
Target sequence (P51450 whole entry, looked up, the tested form may be a part): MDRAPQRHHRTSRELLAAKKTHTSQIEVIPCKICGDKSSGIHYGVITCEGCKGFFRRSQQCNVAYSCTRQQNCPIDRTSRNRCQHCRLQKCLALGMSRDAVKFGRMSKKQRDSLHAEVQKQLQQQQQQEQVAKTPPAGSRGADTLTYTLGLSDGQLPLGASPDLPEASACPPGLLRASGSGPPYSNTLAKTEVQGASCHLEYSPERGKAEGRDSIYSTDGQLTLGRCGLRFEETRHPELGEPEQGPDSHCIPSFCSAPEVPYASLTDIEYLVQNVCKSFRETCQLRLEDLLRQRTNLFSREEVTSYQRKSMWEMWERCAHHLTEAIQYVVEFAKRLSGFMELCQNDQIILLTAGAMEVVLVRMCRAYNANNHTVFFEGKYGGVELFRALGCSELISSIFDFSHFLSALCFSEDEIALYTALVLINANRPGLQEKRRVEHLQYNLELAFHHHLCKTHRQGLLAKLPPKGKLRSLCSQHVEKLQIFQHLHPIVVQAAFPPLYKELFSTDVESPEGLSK
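Schneider cells (Drosophila), stable Gal4 DBD–ROR gamma + UAS-luc; 1 hr cmpd preincubation; Cu2+ induction 700 uM final; 20 hr ambient; luminescence.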
DT40 TDP1 no CPT = qHTS for Inhibitors of human tyrosyl-DNA phosphodiesterase 1 (TDP1): qHTS in cells in absence of CPT | AID 686978, 2013 | 420,000 compounds, 15% hits | Potency, µM (top dose mostly 46.2 µM), without a hit: at the highest dose activity change, negative = growth inhibition, most hits filed as inhibitors | DT40 Tdp1-/- hTDP1 cells, no CPT, ATP luminescence, 48 h; also: potency is read from the fitted curve at half-maximal effect; nearly all actives have a fitted effect of over 55% in size
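Growth kinetics read by CellTiter-Glo luminescence after ≥48 hr at 37 °C. Cells: DT40 Tdp1-/- stably carrying human TDP1, 400 per well, compound exposure in the absence of CPT (DMSO vehicle).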
DT40 TDP1 CPT = DT40-hTDP1 cell growth loss with CPT; 420,000 compounds, 12% hits; Potency, µM (series often up to 46.2 µM), for inactives: top-dose activity change, negative = growth inhibition, actives largely listed as inhibitors; chicken DT40 Tdp1-/-;hTDP1 cells + 20 nM CPT, ATP luminescence, 48 h; also: potency is read from the fitted curve at half-maximal effect; nearly all actives have a fitted effect of over 55% in size
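Chicken DT40 Tdp1-/- cells stably complemented with human TDP1 were seeded at 400 cells/well in medium containing 20 nM camptothecin, exposed to pin-transferred compounds, and grown at 37 °C for at least 48 hr. Viability was read as ATP luminescence.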
LDHA block = LDHA (human) enzyme inhibition | P00338 | purified LDHA, NADH/diaphorase-resazurin fluorescence; hits give low values | activity change, % (values are at about 110 or 230 µM) | 480,000 compounds, 0.15% hits; in the data active = activity change below about -30%; inconclusive = mostly about -25% to -30%;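 also: plate controls were DMSO wells for no effect and wells without enzyme for full effect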
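Human LDH5 at 2 nM final in Tris HCl pH 7.4 with 0.06 mM NADH and 0.2 mM pyruvate, reacted 5 minutes at room temperature. Remaining NADH coupled via diaphorase/resazurin; resorufin fluorescence read at 0 and 20 minutes, normalized to enzyme-free and DMSO wells.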
Active calls of the source: *; u = inconclusive; x = no result shown; ! = not confirmed by another sample; [ ] = another dose, or the depositor's remark. Hits are enriched below; roughly 18% of the tested compounds scored in any of these assays. Unless noted, calls follow the shape of the dose curve; as a rule, active = well fitted curve in the direction sought with a large enough effect; inconclusive = small, poorly fitted or top-dose-only effect, or another doubt; inactive = no such curve, though single readings can be large; an effect the other way counts as inactive or inconclusive. Unless noted, % is scaled to controls: 0 for no effect and ±100 for the full control effect.

SMILES	Gal4-VP16 FLuc	IL1B secr inh	RORgamma inh	DT40 TDP1 no CPT	DT40 TDP1 CPT	LDHA block
CCc1ccc(C2C(C(=O)Nc3ccccc3OC)=C(C)Nc3nc(SCc4ccccc4)nn32)cc1 (stereo unspecified)	x	x	x	3.66µM*	4.11µM*	-4.3
Cc1cc(C)cc(OCC(=O)Nc2ccc(-c3nc4ccccc4s3)cc2)c1	x	x	x	9.2µM*	10.3µM*	-7.1
CC(=NCc1ccc2c(c1)OCO2)c1c(O)n(C)c(=O)n(C)c1=O	-2.8%	10.5	14.9%	u	u	-1.2
O=C1c2ccccc2C2(c3ccc(Cl)cc3)NCCN12 (stereo unspecified)	0.5%	-53.3*	7.0%	-16.3%	4.1%	-4.7
CCCCCc1cc(O)c2c(c1)OC(C)(C)C1CC=C(C)CC21 (stereo unspecified)	u	x	31.5%	x	x	x
C[C@H](CO)N1C[C@H](C)[C@H](CN(C)C(=O)N[C@H](C)c2ccccc2)OCc2ccccc2-c2c(n(C)c3ccccc23)C1=O	x	-4.8	x	16.4µM*	23.1µM*	-2.9
CCCCn1c(=O)c(C=Nc2cccnc2Cl)c(O)n(CCCCl)c1=O	5.8%	44.9	36.3%	-15.6%	-6.6%	-12.6
COc1cc([C@@H]2c3cc4c(cc3[C@H](O)[C@H]3COC(=O)[C@H]23)OCO4)cc(OC)c1OC	-15.7%	63.5	2.9%	0.146µM*!	0.146µM*	-2.9
O=c1[nH]cc(F)c(=O)[nH]1	-23.8%	19.3	-4.5%	16.4µM*	18.4µM*	-7.2
CC(C)C[C@H]1C(=O)N2CCCC2[C@]2(O)O[C@](NC(=O)[C@@H]3C=C4c5cccc6[nH]cc(c56)CC4N(C)C3)(C(C)C)C(=O)N12 (stereo partly specified)	2.8%	-6.9	15.3%	16.4µM*	u	3.7
CC12CC[C@H]3[C@@H](CCC4(O)C[C@H](O)CCC34/C=N/NC(=O)c3ccc(O)cc3)C1(O)CCC2C1=CC(=O)OC1 (stereo partly specified)	10µM*	9.1	8.91µM*	1.2%	0.8%	0.8
CC(C(=O)c1c[nH]c2ccccc12)N1CCc2ccccc2C1 (stereo unspecified)	-9.8%	25.5	-3.4%[10 µM]	u	16.4µM*	-4.7
COc1ccc(N2C(=O)NC(=O)C3(Cc4cc(C)ccc4N(C)C3)C2=O)cc1 (stereo unspecified)	x	x	x	x	x	0.7
Cc1[nH]nc2c1C(c1ccc3c(c1)OCCO3)SCC(=O)N2 (stereo unspecified)	x	x	x	x	x	-11.0
CCOP(=O)(OCC)C(O)c1cccc([N+](=O)[O-])c1 (stereo unspecified)	-7.3%	43.7	3.9%	24.9%	2.4%	-0.3
Cc1ccc(-c2cc(-c3ccccc3)cc(-c3ccccc3)[n+]2-c2ccccc2C(=O)O)cc1	x	-1.9	x	9.2µM*	9.2µM*	0.4
CN1CCCC(C(=O)c2ccccc2)C1 (stereo unspecified)	-7.0%	-8.7	0.0%	1.5%	-11.1%	-1.2
CC(C)OC(=O)C1C2c3ccccc3C(c3ccccc32)C1C(=O)OC(C)C (stereo unspecified)	x	x	x	x	x	13.0
CN(C)c1ccc(C(=O)N/N=C/C23CC[C@@H](O)CC2(O)CC[C@@H]2[C@@H]3CCC3(C)C(C4=CC(=O)OC4)CCC23O)cc1 (stereo partly specified)	2.0%	u	-18.4%	4.6%	8.9%	-6.9
CCOC(C[n+]1c(-c2ccccc2)cc(C)cc1-c1ccccc1)OCC	x	4.5	x	0.517µM*	1.64µM*	-17.7
C=CCSc1nc2c(c(-c3ccsc3)c1C#N)CN(C)CC2	-11.9%	-11.1	14.8%	18.4µM*	u	13.3
CCc1nnc(NC(=O)CCc2nc(C3=CCN(C)CC3)no2)s1	3.8%	-53.8*	5.1%	-16.8%	-8.7%	-5.0
C[C@@H]1CN([C@H](C)CO)C(=O)c2c(c3ccccc3n2C)-c2ccccc2CO[C@H]1CN(C)C(=O)c1cc(Cl)cc(Cl)c1	x	5.9	x	u	-24.5%	-1.2
CN1CC2(Cc3c1ccc1ccccc31)C(=O)NC(=O)N(CCc1ccccc1)C2=O (stereo unspecified)	x	x	x	x	x	40.9
O=C1C=CC(=O)C2C1C1(Cl)C(Cl)=C(Cl)C2(Cl)C1(Cl)Cl (stereo unspecified)	x	-103.2*	x	u	u	-0.2
